This is part of a sample that, as a whole, favours compounds with a hit. Of some 83,000 tested, about 20% had one in any assay.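 Cells were grown in 96-well plates and exposed to the test compound at a single concentration for 48 hours; results are reported as percent growth, with values below 10 considered active.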 Values without a mark were called inactive. Calls of active or inactive are those of the source.

This experiment deals with OVCAR-4 ovarian. As to the kind of experiment: NCI-60 one-dose screen, 48 h (100 = growth as untreated, 0 = no growth, -100 = all killed). As to conditions: 10 µM unless noted. How it is done: Growth inhibition of the OVCAR-4 human tumor cell line is measured as a screen for anti-cancer activity. Cells are grown in 96 well plates and exposed to the test compound for 48 hours. Compounds are tested at a single concentration, which is 10^-5 M for most compounds. The reported endpoint is percent growth (GI% or GIPRCNT), where numbers from 0 - 100% represent growth inhibition, and numbers from -100% - 0 represent cell death. For example, a value of 40 represents 60% growth inhibition. A value of 0 means no net growth occurred over the course of the experiment. A value of -40 indicates 40% of cells at the beginning of the experiment died by the end of the experiment. A value of -100 means all cells are dead at the end of the experiment.
NCI-60 Human Tumor Cell Lines Screen was performed using the standard one-dose NCI protocol, which is described in more detail at https://dtp.cancer.gov/discovery_development/nci-60/default.htm.
Compounds with GIPRCNT values below 10 were considered active. Activity score was based on GIPRCNT using the following formula: […]
Score is 0 for GIPRCNT values of 100 or above, 50 for GIPRCNT values of 0, and 100 for GIPRCNT values of -100.
Take `CCCCCCCCCCCCNC(=O)[C@H]1CSC(c2cc3ccccc3s2)N1` (stereo not given in full): the growth was -68.5% (active).

Consider `COc1ccc(C2C=C(c3ccc(N)cc3)N=C3SC=CN32)cc1OC` (stereo not given), for which the growth is 102%.

For `Cc1cc(C2=NNC(=O)Cc3cc4c(cc32)OCCO4)cc(C)c1N`, the growth was 56.8%.

In the case of `COc1ccc(C2=CC(c3cc(OC)c(OC)c(OC)c3)NC(=O)N2)cc1OC` (stereo not given), the growth was 18.8%.

Regarding `O=c1[nH]c(-c2ccccc2)nc(CN2CCCCC2)c1O`, the growth was 110%.

Regarding `Cc1ccc(S(=O)(=O)n2cc(C(=O)C(=O)Nc3ccncc3)c3ccccc32)cc1`, the growth is 56%.

Consider `CC12CCCC(CC(=O)c3[nH]c4ccccc4c31)C2` (stereo not given), for which the growth is 60.7%.

Turning to `CC(=O)Nc1scc[n+]1Cc1ccccc1`, the growth was 108%.

Regarding `Cc1ccc(Nc2nnc(-c3ccc(Cl)cc3)o2)c(C)c1`, the growth is 82.1%.

As for `OCc1ncc(-c2ccccc2)s1`, the growth was 97.5%.

Take `O=C(NNC(=O)N1c2ccccc2C=Cc2ccccc21)c1ccc2ccccc2c1`: the growth was 91.8%.

Turning to `CCc1ccc(-c2ccc(=O)n(-c3ccc(S(N)(=O)=O)cc3)n2)cc1`, the growth is 74.5%.

`COc1ccc(-c2cn(-c3cccc(C(=O)/C=C/c4cc(OC)c(OC)c(OC)c4)c3)c(=O)[nH]2)cc1OC`: the growth was 85.7%.

Consider `COc1ccc(C(=O)c2cc(OC)c(OC)c(OC)c2OC)cc1O`, for which the growth was 83.9%.

For the compound `Nc1cccc(-c2nc3sccn3c2-c2ccnc(NCCCNS(=O)(=O)c3cccc4ccccc34)n2)c1`, the growth is 24.6%.

For `C=C1C(=O)O[C@H]2[C@H]1CC/C(COC(=O)NCc1ccccc1OC)=C\CC[C@@]1(C)O[C@@H]21`, the growth is 41.7%.

In the case of `CCCCOc1ccc(/C=C2/SC(N3CCOCC3)=NC2=O)cc1OCC`, the growth was 87.6%.

As for `Cn1ccc(Nc2nccc(Oc3ccc(C(=O)Nc4cccc(F)c4)c(Cl)c3)n2)c1`, the growth is 67%.

As to `O=S(=O)(c1ccc(OCCO)cc1)c1ccc(OCCO)cc1`, the growth is 111%.

In the case of `C=C[C@@H]1C[C@@H]2Cc3cc(F)ccc3N1O2`, the growth is 104%.

`COc1ccc(/C=C2\N=C(c3ccccc3)N(C(=O)c3ccccc3O)NC2=O)cc1`: the growth was 105%.

Turning to `C=C1CCC2C(C)(CO)C(O)CCC2(C)C1CC(NCc1ccccc1)C1=CCOC1=O` (stereo not given), the growth is 97.8%.

`CCN1CCN(CC(=O)N2c3cccc4cccc(c34)N(C(=O)CN3CCN(CC)CC3)C2c2cn(-c3ccccc3)nc2-c2cccc([N+](=O)[O-])c2)CC1`: the growth is -76.4% (active).

Consider `C1=Cc2ccccc2N(c2nnc(-c3ccccc3)o2)c2ccccc21`, for which the growth is 92.1%.

For `c1ccc(-c2nnc(-c3ccccn3)s2)nc1`, the growth was 91.5%.

For the compound `CC1=NC2=CC=CC3=NC(C(Cl)(Cl)Cl)=NC(=N1)N23`, the growth is 73%.

Take `CN(C[C@H]1Cc2c(cccc2N2CCN(c3ncccn3)CC2)CN1)[C@H]1CCCc2cccnc21`: the growth is 52.9%.

Turning to `C=C(C)[C@@H]1C[C@@H]2Cc3ccc(Cl)c(C)c3N1O2`, the growth was 91.7%.

In the case of `CC(C)(C)N1CCC1C(N)=O` (stereo not given), the growth was 104%.

For `COc1ccc2cc(-c3ccc(-c4ccc(C(=N)N)cc4)s3)ccc2c1`, the growth was 97.3%.

On to `COc1ccc(CN2CCc3c(Sc4ccccc4)nc(N)nc3C2=O)c(OC)c1`, for which the growth is 44.3%.

On to `CN1CCN(Cc2ccc(NC(=O)c3cncc(C#Cc4cnc(N)c5cnccc45)c3)cc2C(F)(F)F)CC1`, for which the growth is 11.9%.

On to `CCCCCCCCC(C)OC(=O)c1nn(C(C)=O)c2ccccc12` (stereo not given), for which the growth was 99.1%.

On to `Cc1nc2cncc(C#Cc3cncc(C(=O)Nc4ccc(CN5CCN(C)CC5)c(C(F)(F)F)c4)c3)c2nc1C`, for which the growth is 13.7%.

As for `CCCCCCCCCCCCNC(=O)[C@H]1CSC(c2ccsc2)N1` (stereo not given in full), the growth was -84.6% (active).

With `COc1cc(Cn2cc3c(c2)-c2oncc2CC3)cc(OC)c1OC`, the growth is 48%.

For the compound `CCOC(=O)c1ccc2c(c1)c1c(C)c3cccnc3c(C)c1n2C`, the growth is 62.7%.

Regarding `O=C(Nc1cccc(-n2cc(-c3ccncc3)c(-c3ccc(Cl)c(O)c3)n2)c1)Nc1ccc(Cl)c(C(F)(F)F)c1`, the growth was -3.42% (active).

In the case of `COc1ccc(Nc2[nH]n3c(=O)cc(C)nc3c2C(N)=O)c(OC)c1`, the growth was 99.2%.

Take `COc1ccc(-c2ccc(C)n2-c2ccc(-c3nc4ccccc4s3)cc2)cc1`: the growth was 92.9%.

The values are drawn from PubChem BioAssay (NCI).
